Screens deposited in PubChem BioAssay by Broad Institute.
An excerpt weighted towards active compounds, which were near 6.7% of everything screened.
C diff HTS – C. difficile growth inhibitors, primary screen, HTS. growth activity, negative = inhibition, % at 16 µg/mL (by protocol). AID 1259249, 2017. Clostridium difficile clinical isolate growth, OD600, 24 h; active compounds read low. 86,000 tested, 0.25% active;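 active = mean growth activity at or below -80% and every replicate also at or below -80%; inconclusive = mean at or below -80% but some replicate above -80%; inactive = mean growth activity above -80%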;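 note: 0% = DMSO wells and -100% = levofloxacin 16 µg/mL wells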
T cruzi growth-1 – T. cruzi intracellular proliferation inhibitors, primary screen, cell-based, beta-gal Tulahuen parasites, NIH3T3 host, luminescence. T. cruzi beta-gal in NIH3T3, GalScreen luminescence, 90 h. inhibition, % at 8.34 µM. 77,000 tested, 5.9% active. AID 624255, 2012;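 active = mean inhibition above about 93%, with at least 55% of replicates each passing it, limit read from the data, passing the limit was not always enough; inconclusive = only one of those two conditions holds; inactive = neither condition holds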
Pf Dd2 inh – P. falciparum Dd2 growth inhibitors, primary screen, SYBR Green fluorescence, single dose replicates | 72 h; active compounds read low | activity change, % at 10 µM | 94,000 tested, 2.3% active; in the data active = activity change below about -80%; inconclusive = no clear call, values can overlap the other calls
T cruzi growth-2 – T. cruzi intracellular proliferation inhibitors, confirmation, cell-based, NIH3T3 host, beta-gal parasite, luminescence, cherry-pick; shares compounds with T cruzi growth-1; T. cruzi beta-gal in NIH3T3, GalScreen luminescence, 90 h; inhibition, % at 8.35 µM; 5,600 tested, 72% active;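 active = mean replicate inhibition above about 95% and at least 55% of replicates individually reaching it, limit read from the data; inconclusive = only one of the two criteria is met; inactive = neither criterion is met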
T cruzi growth-3 – inhibitors of intracellular T. cruzi replication, confirmation, NIH3T3 host cells, beta-gal parasites, cherry-pick, set 2; shares compounds with T cruzi growth-1; T. cruzi beta-gal in NIH3T3, GalScreen luminescence, 90 h; inhibition, % at 2.09 µM; 5,600 tested, 21% active; AID 651740, 2012;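 active = mean inhibition above about 95%, with at least 55% of replicates also reaching it, limit read from the data; inconclusive = meets just one of the two conditions; inactive = meets neither condition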;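 note: plate controls were neutral control median for no effect and positive control median for full effect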
3T3 cytotox – cytotoxicity in mouse NIH/3T3 fibroblasts, confirmation, cytotoxicity control for T. cruzi proliferation inhibitor project, cell-based, cherry-pick, single point | shares compounds with T cruzi growth-1 | NIH/3T3 viability, CellTiter-Glo ATP luminescence, 90 h | cytotoxicity (signal decrease), % at 8.35 µM | 5,600 tested, 14% active | AID 651742, 2012;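 active = mean signal decrease across replicates above about 35% based on untreated-well scatter, with enough replicates individually passing, limit read from the data; inconclusive = no rule stated though some were filed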;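 note: 0% = median of neutral control wells and 100% = median of positive control wells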
3T3 cytotox 2 – NIH/3T3 fibroblast cytotoxicity, confirmation, cytotoxicity control, cell-based, cherry-pick, single point, set 2; shares compounds with T cruzi growth-1; NIH/3T3 viability, CellTiter-Glo ATP luminescence, 90 h; inhibition, % at 24.9 µM; 5,600 tested, 56% active;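 active = mean loss of cell viability signal at or above a set limit, and enough replicates individually reaching it; inconclusive = meets only the mean limit or only the replicate share; inactive = meets neither condition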;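 note: 0% = median of neutral control wells and 100% = median of positive control wells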
An asterisk follows results filed as active; ? = inconclusive; / = not tested or not shown; + = active, no number.

SMILES | C diff HTS | T cruzi growth-1 | Pf Dd2 inh | T cruzi growth-2 | T cruzi growth-3 | 3T3 cytotox | 3T3 cytotox 2
C[C@H]1CN([C@@H](C)CO)S(=O)(=O)c2ccc(C#CC3CC3)cc2O[C@@H]1CN(C)C(=O)Nc1cc(F)ccc1F | / | 111* | -55 | 108* | 79 | 39* | 36*
C[C@@H]1CN([C@@H](C)CO)C(=O)c2c(c3ccccc3n2C)-c2ccccc2CO[C@H]1CN(C)S(=O)(=O)c1ccc(Cl)cc1 | / | 78 | -75 | / | / | / | /
CN(C)CC(=O)N1[C@H](C(=O)NC2CCC2)[C@@H](CO)[C@@H]2Cn3c(ccc(-c4ccccc4)c3=O)[C@@H]21 | -2 | + | / | 60 | -20 | -13 | -24
COc1ccc(S(=O)(=O)N(C)C[C@H]2Oc3cc(Br)ccc3S(=O)(=O)N([C@H](C)CO)C[C@H]2C)cc1 | 5 | ? | -26 | 102* | 38 | 5 | 54*
CC(C)NC(=O)N(C)C[C@@H]1Oc2c(NC(=O)Nc3ccc(C(F)(F)F)cc3)cccc2C(=O)N([C@H](C)CO)C[C@H]1C | 3 | 52 | 0 | / | / | / | /
C[C@@H]1CN([C@H](C)CO)S(=O)(=O)c2ccc(-c3ccccc3F)cc2O[C@H]1CN(C)S(C)(=O)=O | -2 | -24 | -73 | / | / | / | /
O=C(C[C@H]1CC[C@H](NC(=O)Nc2ccc(C(F)(F)F)cc2)[C@H](CO)O1)NCc1cc(F)cc(F)c1 | / | -43 | -1 | / | / | / | /
Cc1noc(C)c1NC(=O)N(C)C[C@@H]1Oc2ccc(NC(=O)Nc3ccc(C(F)(F)F)cc3)cc2C(=O)N([C@@H](C)CO)C[C@H]1C | -1 | -2 | -19 | / | / | / | /
COc1ccc(NC(=O)N(C)C[C@H]2Oc3c(NC(=O)CCCCCC(=O)Nc4ccccc4N)cccc3C(=O)N([C@H](C)CO)C[C@@H]2C)cc1 | 2 | / | -28 | / | / | / | /
C[C@@H]1CN([C@@H](C)CO)C(=O)c2cc(NC(=O)Nc3ccccc3)ccc2O[C@@H](C)CCCCO[C@H]1CN(C)C(=O)Cc1ccccc1 | / | 25 | -34 | / | / | / | /
COc1ccc(NC(=O)Nc2ccc3c(c2)CC(=O)N([C@H](C)CO)C[C@H](C)[C@H](CN(C)C(=O)Nc2ccccc2)O3)cc1 | 0 | / | -5 | / | / | / | /
COc1ccc(S(=O)(=O)N2C[C@H](O)COC[C@H]3O[C@@H](CC(=O)NCCCN4CCOCC4)CC[C@@H]32)cc1 | / | 21 | 7 | / | / | / | /
COc1ccc(S(=O)(=O)Nc2ccc3c(c2)C(=O)N([C@H](C)CO)C[C@@H](C)[C@H](CN(C)S(=O)(=O)c2ccc(OC)cc2)OCCCC[C@@H](C)O3)cc1 | 4 | ? | -73 | 102* | 63 | 18 | 12
CNC[C@@H]1OCCCC[C@H](C)Oc2ccc(NC(=O)NC3CCCCC3)cc2C(=O)N([C@@H](C)CO)C[C@@H]1C | -1 | 111* | 17 | -22 | -1 | -15 | -6
COc1ccc(S(=O)(=O)Nc2cccc3c2O[C@@H](CN(C)Cc2ccc(C(=O)O)cc2)[C@H](C)CN([C@@H](C)CO)C3=O)cc1 | -3 | 105* | -6 | 2 | 11 | -10 | -8
C[C@H](CO)N1C[C@H](C)[C@@H](CN(C)C(=O)NC2CCCC2)Oc2cc(C#Cc3ccc(F)cc3)ccc2S1(=O)=O | 15 | 60 | -29 | / | / | / | /
COc1ccc(CN(C)C[C@H]2Oc3c(NC(=O)c4nc5ccccc5s4)cccc3C(=O)N([C@H](C)CO)C[C@@H]2C)cc1 | -5 | ? | -17 | 90 | 74 | 3 | 11
C[C@@H]1CN([C@H](C)CO)C(=O)c2cc(NS(C)(=O)=O)ccc2O[C@@H](C)CCCCO[C@H]1CN(C)S(=O)(=O)c1cccs1 | 1 | -28 | 3 | / | / | / | /
CCC(=O)N(C)C[C@@H]1Oc2ncc(-c3ccc(F)cc3)cc2C(=O)N([C@@H](C)CO)C[C@H]1C | -3 | 2 | 42 | / | / | / | /
COc1ccc(NC(=O)N(C)C[C@@H]2OCCCC[C@H](C)Oc3ccc(NC(=O)Nc4ccc5c(c4)OCO5)cc3C(=O)N([C@@H](C)CO)C[C@@H]2C)cc1 | 5 | 44 | -16 | / | / | / | /
O=C(C[C@H]1CC[C@@H]2[C@H](COC[C@H](O)CN2Cc2ccccc2F)O1)N[C@H]1CCN(Cc2ccccc2)C1 | / | 26 | -40 | / | / | / | /
